Laboratory results published in the supplement of paper PMC13380429.
Where a name gives a salt, the structure may show the parent alone.

What was measured:
[1] = tested on: Vero E6 infected with SARS-CoV-2; assay: morphology score (similarity to uninfected cells); higher = more like uninfected cells; conditions: 24 h
[2] = tested on: Vero E6 infected with SARS-CoV-2; assay: SARS-CoV-2 infection rate relative to infected DMSO; higher = more infection, active = 60 or less; conditions: 24 h

| SMILES | morphology score [1] | SARS-CoV-2 infection rate [2] |
| --- | --- | --- |
| CCCS(=O)(=O)Nc1ccc(F)c(C(=O)c2c[nH]c3ncc(Cl)cc23)c1F (10 µM) | -0.0271 | 114% (inactive) |
| C[C@H](NCc1ccc(OCc2ccccc2F)cc1)C(N)=O [priralfinamide] (10 µM) | -0.175 | 114% (inactive) |
| CN1CCC[C@@H]1CCO[C@](C)(c1ccccc1)c1ccc(Cl)cc1 [clemastine] (10 µM) | 0.677 | 26.5% (active) |
| OC[C@H]1O[C@@H](Oc2cc3c(O)cc(O)cc3[o+]c2-c2ccc(O)c(O)c2)[C@H](O)[C@@H](O)[C@@H]1O [kuromanin] (10 µM) | -0.129 | 110% (inactive) |
| CC(C)(C)C(=O)OCOP(=O)(COCCn1cnc2c(N)ncnc21)OCOC(=O)C(C)(C)C [adefovir-dipivoxil] (10 µM) | -0.117 | 124% (inactive) |
| CN(c1nccc(=O)[nH]1)C1CCN(c2nc3ccccc3n2Cc2ccc(F)cc2)CC1 [mizolastine] (10 µM) | 0.211 | 106% (inactive) |
| Nc1c(Br)cc(Br)cc1CN[C@H]1CC[C@H](O)CC1 [ambroxol] (10 µM) | -0.155 | 114% (inactive) |
| O=c1ncn2nc(Sc3ccc(F)cc3F)ccc2c1-c1c(Cl)cccc1Cl (10 µM) | -0.049 | 108% (inactive) |
| CNCC(=O)O [sarcosine] (10 µM) | 0.0271 | 108% (inactive) |
| CN[C@H](CC(C)C)C(=O)N[C@H]1C(=O)N[C@@H](CC(N)=O)C(=O)N[C@H]2C(=O)N[C@H]3C(=O)N[C@H](C(=O)N[C@H](C(=O)O)c4cc(O)cc(O)c4-c4cc3ccc4O)[C@H](O)c3ccc(c(Cl)c3)Oc3cc2cc(c3O[C@@H]2O[C@H](CO)[C@@H](O)[C@H](O)[C@H]2O[C@H]2C[C@](C)(N)[C@H](O)[C@H](C)O2)Oc2ccc(cc2Cl)[C@H]1O (10 µM) | 0.0907 | 104% (inactive) |
| C[C@@H](N)c1ccc(C(=O)Nc2ccnc3[nH]ccc23)cc1 (10 µM) | -0.104 | 112% (inactive) |
| C[C@@H]1CN(c2c(F)c(N)c3c(=O)c(C(=O)O)cn(C4CC4)c3c2F)C[C@H](C)N1 [sparfloxacin] (10 µM) | -0.0335 | 115% (inactive) |
| CC1(CN2CCC(n3c(=O)[nH]c4ccccc43)CC2)OCc2ccccc2-n2cccc21 (configuration not stated) [zaldaride] (10 µM) | -0.152 | 112% (inactive) |
| O=C(O)CCc1ccc(NCc2cccc(Oc3ccccc3)c2)cc1 (10 µM) | -0.132 | 116% (inactive) |
| OCCN1CCN(CCCN2c3ccccc3Sc3ccc(C(F)(F)F)cc32)CC1 [fluphenazine] (0.833333 µM) | -0.174 | 116% (inactive) |
| C[N+](C)(C)CC#CCN1CCCC1=O [oxotremorine-M] (10 µM) | 0.0604 | 89.5% (inactive) |
| O=[N+]([O-])c1ccccc1S(=O)(=O)NCC1CCC(CNC[C@H]2CCc3ccccc3C2)CC1 (some centres not stated) (0.833333 µM) | -0.0186 | 97.5% (inactive) |
| CCCCCCCCCCC(=O)O[C@H]1CC[C@H]2[C@@H]3CCC4=CC(=O)CC[C@]4(C)[C@H]3CC[C@]12C [Testosterone (undecanoate)] (10 µM) | 0.107 | 98.5% (inactive) |
| O=C1S/C(=C\c2ccc(OCc3cccc(B(O)O)c3)cc2)C(=O)N1Cc1ccc(F)cc1 (10 µM) | 0.0573 | 104% (inactive) |
| CC(C)c1cnn2c(NCc3ccccc3)cc(NCCCCCCN)nc12 (10 µM) | 0.714 | 41% (active) |
| O=C(CO)[C@@H](O)[C@@H](O)[C@H](O)CO [tagatose] (10 µM) | -0.0178 | 108% (inactive) |
| O=C(O)c1cc(N2N=C(C(F)(F)F)/C(=C/c3ccc(-c4ccccc4)o3)C2=O)ccc1Cl (10 µM) | 0.185 | 97% (inactive) |
| CCCN(CCC)[C@H]1CCc2ccc(O)cc2C1 [7-hydroxy-DPAT] (10 µM) | -0.355 | 122% (inactive) |
| CCCNS(=O)(=O)Nc1ncnc(OCCOc2ncc(Br)cn2)c1-c1ccc(Br)cc1 [macitentan] (10 µM) | -0.0952 | 112% (inactive) |
| CO/N=C(\C(=O)N[C@@H]1C(=O)N2C(C(=O)O)=C(Cn3ccc(=N)n3CCO)CS[C@H]12)c1csc(N)n1 [Cefoselis sulfate] (10 µM) | 0.115 | 101% (inactive) |
| O=C(O)CCCNC(=O)c1cccnc1 [pikamilone] (10 µM) | 0.0672 | 100% (inactive) |
